Shn3 3UTR inh: reduces Shn3 3'UTR luciferase signal in osteoblasts; Clone20 osteoblast Shn3 3'UTR firefly luciferase, 24 h; inhibition, % at 12.5 µM; 360,000 compounds, 0.52% hits;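 active = mean inhibition of at least 75% with every replicate also reaching 75%; inconclusive = mean inhibition at least 75% but some replicate below; inactive = mean inhibition below 75%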;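 note: 0% = median of neutral control wells and 100% = pilot-screen positive control compound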
Gli-Sufu block: antagonists of Gli-Sufu signaling; inhibition, % at 5 µM; Sufu-KO-LIGHT fibroblasts, Gli luciferase reporter luminescence; 340,000 compounds, 0.74% hits;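 active = inhibition above about 55%, limit read from the data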;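 note: 0% = DMSO-treated cells and 100% = wells with medium but no cells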
Mdm2-MdmX inh: disrupts the human Mdm2-MdmX interaction; 330,000 compounds, 3% hits; inhibition, % at 8 µM; O15151+Q00987; SaOS-2 split-luciferase Mdm2/MdmX complementation, luminescence;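 active = inhibition of at least 50% at 8 µM in the primary screen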
Target sequence (O15151 whole entry, looked up): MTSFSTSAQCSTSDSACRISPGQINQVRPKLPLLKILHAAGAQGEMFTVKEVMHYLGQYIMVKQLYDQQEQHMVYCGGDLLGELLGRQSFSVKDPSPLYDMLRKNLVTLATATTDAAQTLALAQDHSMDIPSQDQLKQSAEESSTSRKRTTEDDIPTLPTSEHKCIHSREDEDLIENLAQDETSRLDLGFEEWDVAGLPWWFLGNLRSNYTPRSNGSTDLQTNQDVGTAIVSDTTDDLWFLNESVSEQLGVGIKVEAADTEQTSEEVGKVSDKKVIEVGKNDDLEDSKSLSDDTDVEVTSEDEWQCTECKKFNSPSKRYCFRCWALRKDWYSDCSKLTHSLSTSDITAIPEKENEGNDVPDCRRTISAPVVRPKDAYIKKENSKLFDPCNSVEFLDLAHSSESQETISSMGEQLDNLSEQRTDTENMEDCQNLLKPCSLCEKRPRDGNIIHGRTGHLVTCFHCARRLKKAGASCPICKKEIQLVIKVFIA
Target sequence (Q00987 whole entry, looked up): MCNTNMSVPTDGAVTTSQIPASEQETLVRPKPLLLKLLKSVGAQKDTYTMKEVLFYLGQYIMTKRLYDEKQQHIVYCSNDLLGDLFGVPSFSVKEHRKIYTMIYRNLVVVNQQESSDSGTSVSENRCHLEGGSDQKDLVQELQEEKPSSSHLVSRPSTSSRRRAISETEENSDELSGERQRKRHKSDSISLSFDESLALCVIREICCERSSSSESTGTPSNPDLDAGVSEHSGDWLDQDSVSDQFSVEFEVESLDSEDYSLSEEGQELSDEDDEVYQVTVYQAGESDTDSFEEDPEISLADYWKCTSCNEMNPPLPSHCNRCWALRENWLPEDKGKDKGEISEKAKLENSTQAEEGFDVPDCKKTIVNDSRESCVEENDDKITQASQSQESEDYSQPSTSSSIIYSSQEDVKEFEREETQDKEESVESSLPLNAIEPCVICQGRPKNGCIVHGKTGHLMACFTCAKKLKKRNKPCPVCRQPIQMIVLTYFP
Jurkat NFkB inh: lowers PMA/ionomycin-induced NF-kB signal in Jurkat cells; PMA/ionomycin-induced NF-kB luciferase reporter, luminescence; inhibition, % at 4 µM; 330,000 compounds, 0.53% hits; in the data active = inhibition above about 50%
697 NFkB inh: lowers PMA/ionomycin-induced NF-kB signal in 697 B cells; 697 B-cell NF-kB luciferase reporter, 16 h; AID 435022; inhibition, % at 4 µM; 330,000 compounds, 0.33% hits; in the data active = inhibition above about 35%
Mdm2-MdmX conf: confirmation of human Mdm2/MdmX interaction inhibitors; inhibition, % at 8 µM; shares compounds with Mdm2-MdmX inh; 10,000 compounds, 55% hits; Mdm2-MdmX binding, luminescent assay; in the data active = inhibition above about 40%
Full FLuc ctr: inhibits full-length luciferase, flagging false Mdm2/MdmX hits; AID 504607; SaOS-2 full-length luciferase counterscreen, luminescence; inhibition, % at 8 µM; shares compounds with Mdm2-MdmX inh; 6,200 compounds, 77% hits;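 active = mean inhibition at 8 µM reaching about 37%, which flags the compound as non-specific, limit read from the data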;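 note: p53-null SaOS-2 cells with luciferase driven by a doxycycline-inducible promoter; compound on cells about two nights before reading with doxycycline added after day one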
Active calls of the source: *; ? = inconclusive; . = no result given. Shown are actives, neighbours in structure and some others; about 3.8% of the full set was active somewhere.

SMILES | Shn3 3UTR inh | Gli-Sufu block | Mdm2-MdmX inh | Jurkat NFkB inh | 697 NFkB inh | Mdm2-MdmX conf | Full FLuc ctr
CC(=O)N(Cc1c(C)nn(-c2ccccc2)c1Cl)c1ccc(Cl)cc1 | 17.3 | 4.7 | -5.6 | -3.1 | -47.6 | . | .
Cc1ccc2cc3c(N)c(C(=O)N4CC(=O)Nc5ccccc54)sc3nc2c1 | . | . | 64.3* | -11.7 | -25.9 | 56.9* | 82.5*
Cc1ccc2c(c1)CCCN2S(=O)(=O)c1cccc(C(=O)Nc2ccccc2C(=O)O)c1 | 10.0 | . | 53.8* | -0.2 | -94.7 | 60.2* | 58.3*
COc1cccc(C(=O)Oc2cc3c4c(c2)C(C)=CC(C)(C)N4C(=O)C3=O)c1 | 19.4 | -3.4 | 66.5* | 21.3 | -2.1 | 49.8* | 44.5*
COCCN(C(=O)COC(=O)c1c(NC(C)=O)sc(C)c1C)c1c(N)n(Cc2ccccc2)c(=O)[nH]c1=O | -13.6 | 4.5 | 8.2 | 8.5 | -0.2 | . | .
CC(C)n1cnc2c(Nc3cccc(Cl)c3)nc(NCCCO)nc21 | -8.0 | 4.9 | 72.9* | -21.1 | -10.8 | 73.8* | 71.7*
Cc1nn(-c2ccccc2)c(N2CCCC2)c1/C=N/NC(=O)c1cc(-c2ccccn2)nc2ccccc12 | 15.0 | 1.8 | 63.3* | 14.7 | 33.2 | 15.4 | .
COc1ccc(NC(=O)/C(=C\c2cc(OC)c(OC)cc2[N+](=O)[O-])NC(=O)c2ccccc2)cc1 | 18.8 | -13.9 | 51.6* | -6.2 | 13.5 | -11.3 | .
O=C(N/N=C\c1ccc([N+](=O)[O-])s1)c1cncc(Br)c1 | 4.4 | 22.6 | 58.1* | 8.3 | 22.2 | 43.8* | 45.5*
NS(=O)(=O)c1cccc(NC(=O)c2cccc(-c3ccc(O)cc3)c2)c1 | -6.0 | 14.2 | 64.5* | 7.3 | 2.4 | 30.2 | .
COc1ccc(C(CCN2CCCCC2)c2c(OC)cc(OC)c3c(-c4ccccc4)cc(=O)oc23)cc1 (centres undefined) | 12.1 | 9.4 | 93.7* | 15.4 | 0.7 | 39.7 | .
CC(OC(=O)/C=C/c1ccccc1)C(=O)Nc1cccc(C#N)c1 (centres undefined) | 6.4 | -13.0 | 55.8* | 14.9 | 8.5 | 58.2* | 95.2*
O=C(N/N=C1/CC2CCC1C2)c1cc2ccccc2cc1O (centres undefined) | -10.0 | -17.0 | 51.9* | 13.9 | 11.1 | 40.8* | 83.0*
CC(=O)N1CCN(c2nc3ccc([N+](=O)[O-])cc3s2)CC1 | -19.1 | -11.1 | 3.4 | -24.3 | -19.5 | . | .
O=C1CCC(C(=O)N2CCCCO2)CN1Cc1cccc(F)c1 (centres undefined) | -18.2 | 5.4 | 0.2 | -7.3 | -16.3 | . | .
COc1ccc(-c2[nH]c(-c3ccc(C(=O)O)cc3)nc2-c2ccccc2)cc1 | -19.0 | 0.5 | 36.2 | 6.5 | 6.7 | . | .
COc1ccc(/C(C)=N/NC(=O)c2cccc(S(=O)(=O)N3CCCC3)c2)c(O)c1 | 88.5* | 42.6 | 67.2* | 36.0 | 3.8 | 81.2* | 34.4
Cc1cccnc1C(NC(=O)C1CCN(Cc2ccc(Cl)cc2)CC1)c1ccc(F)cc1 (centres undefined) | 8.4 | . | . | . | . | . | .
Cc1ccc(N2CCN(C(=O)c3cc(-c4ccc(F)cc4)[nH]c3C)CC2C)cc1 (centres undefined) | 29.9 | 11.3 | 38.6 | -9.5 | -9.1 | . | .
CC(C)(Oc1ccc(Cl)cc1)C(=O)N/N=C/c1cn[nH]c1-c1ccccc1 | -19.1 | -0.2 | -7.7 | -4.4 | 18.4 | . | .
COc1ccccc1Nc1nc(-c2ccccc2)nc2ccccc12 | -26.2 | -15.6 | 6.3 | 15.2 | -8.2 | . | .
Cn1c(=N)n(CC(=O)O)c2ccccc21 | -2.2 | -2.1 | 11.1 | 13.3 | 1.4 | . | .
CCC(C)c1ccc(NC(=O)N2CCN(C(=O)C3CCCO3)CC2)cc1 (centres undefined) | -1.3 | -3.5 | 7.2 | 7.6 | 6.2 | . | .
CCOC(=O)c1c(C)[nH]c(C(=O)N/N=C/c2cc([N+](=O)[O-])ccc2O)c1C | 11.7 | 6.8 | 56.9* | -8.5 | -176.8 | 71.3* | 55.3*
COc1ccc(Nc2oc(COc3ccccc3OC)nc2C#N)cc1 | 23.8 | 35.4 | 68.5* | 4.7 | 10.9 | 63.8* | 71.7*
SMILES | Shn3 3UTR inh | Gli-Sufu block | Mdm2-MdmX inh | Jurkat NFkB inh | 697 NFkB inh | Mdm2-MdmX conf | Full FLuc ctr
CN(C)CCn1c(=O)n(C2CCCCC2)c(=O)c2c3c(sc21)CCCCC3 | 15.5 | 10.5 | 59.4* | 5.5 | 21.3 | 44.9* | 65.5*
O=C(NCc1cccnc1)c1cc(C2CCCCN2C(=O)OCc2ccccc2)on1 (centres undefined) | -105.8 | . | . | . | . | . | .
O=C(NCCN1CCOCC1)c1ccc(/C=C2\Sc3ccccc3N(Cc3ccccc3F)C2=O)cc1 | -2.2 | 10.1 | 59.8* | -10.8 | 0.7 | 8.8 | .
Cc1cn([C@H]2C[C@H](O)[C@@H](CCC(=O)NCCc3ccc4ccccc4c3)O2)c(=O)[nH]c1=O | -6.1 | . | . | . | . | . | .
COc1cc(F)cc(-c2ccc3c(c2)c(-c2cccs2)c(-c2cc(OC)cc(OC)c2)n3C)c1 | 7.9 | -1.7 | 54.2* | 47.3 | 6.2 | 54.6* | 56.8*
CCCCn1c(CN2CCN(c3cccc(Cl)c3)CC2)nc2c1c(=O)[nH]c(=O)n2C | 38.1 | 14.2 | 53.4* | 48.4 | -71.8 | 62.0* | 56.5*
Cc1cc(=O)n2nc(N3CCCC(C(=O)NCCCN4C(C)CCCC4C)C3)sc2n1 (centres undefined) | -10.1 | . | . | . | . | . | .
CCCCN(C)S(=O)(=O)c1ccc(C(=O)Nc2nnc(CSC)o2)cc1 | 36.8 | 0.8 | 51.2* | -7.5 | 21.8 | 27.1 | .
Cc1ccc(OC(=O)N(C)C[C@@H]2OCc3cn(nn3)CCCC(=O)N([C@H](C)CO)C[C@H]2C)cc1 | -25.3 | . | . | . | . | . | .
CCN(CC)C(=O)c1cccc(-c2csc(C(O)c3ccc(F)c(OC)c3)n2)c1 (centres undefined) | 20.5 | . | . | . | . | . | .
COc1ccc2[nH]c3c(c2c1)CCNC3=O | 12.4 | -6.1 | 70.7* | -6.8 | -10.0 | 48.5* | 34.4
Cc1ccc2nc(NC(=O)CN(C)S(=O)(=O)c3cccc4nsnc34)sc2c1 | 24.4 | -15.5 | 54.8* | 41.0 | -74.0 | 69.3* | 58.0*
Nc1ncnc2c1ncn2[C@@H]1O[C@H](CO)[C@@H](O)[C@H]1O | -0.2 | -17.2 | -5.4 | 0.5 | 12.6 | . | .
CCN1CCC(O)(C#Cc2ccccc2)CC1 | 2.7 | -4.9 | 9.4 | -11.0 | 10.3 | . | .
COc1ccc(-c2ccc3oc(-c4ccc(OC)cc4)c(C#CC4(O)CCCCC4)c3c2)cc1 | -7.6 | -11.3 | 70.4* | 3.7 | 2.2 | 31.7 | .
CC1CCc2cc(F)cc3c(O)c(C(=O)NCC4CCCO4)c(=O)n1c23 (centres undefined) | 6.7 | 2.8 | 70.6* | -16.6 | 0.3 | 44.0* | 21.7
C/C(N=Nc1nc2ccccc2s1)=N\Nc1ccccc1O | . | 21.3 | 55.9* | 0.9 | 1.4 | 58.0* | 26.2
COc1ccc(/C=N/NC(=S)Nc2ccccc2[N+](=O)[O-])cc1O | -22.2 | 23.9 | . | . | . | . | .
O=C(Nc1nc2ccccc2n1CCN1CCOCC1)c1ccccc1 | 10.9 | -1.5 | 2.8 | -7.1 | -0.4 | . | .
COc1cc(OC)c2c(-c3ccccc3)cc(=O)oc2c1C(CCN1CCCCC1)c1ccc2c(c1)OCO2 (centres undefined) | 10.7 | 7.3 | 98.6* | 17.4 | -6.0 | 30.1 | .
